# A number with no mark means an inactive call. Records with an inconclusive call do not appear. Active and inactive are the calls of the source. Unless noted, calls come from the whole dose curve; as a rule, active = well fitted curve in either direction with a large enough effect (not every such curve was filed as active); inconclusive = small, poorly fitted or top-dose-only effect, or another doubt; inactive = flat fitted curve, though single readings scatter.
# Columns and labels:
# [1] = AP1 Signaling Pathway (AID 357); conditions: ME-180 AP-1-bla reporter, EGF-induced, beta-lactamase ratio, 5 h; at 17.2 µM (top of the series) unless noted; note: % is set by controls: 0 for no effect and ±100 for the full control effect
# In short: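 ME-180 cells with beta-lactamase reporter under AP-1 response element, stimulated with EC50 EGF; compounds tested in titration series, 5 h at 37 °C. CCF4 substrate added 2.5 h at room temperature; 460/530 nm emission ratio gave %activity and AC50.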
# [2] = Stat Signaling Pathway (AID 446); conditions: ME-180 SIE beta-lactamase reporter, IL-6 stimulated, 5 h; at 17.2 µM (top of the series) unless noted;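 note: ME-180 cervical cancer cells given 40 pM IL-6 alongside compound; SIE-controlled beta-lactamase reporter measured as 460/530 nm FRET emission ratio; % is set by controls: 0 for no effect and ±100 for the full control effect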
# In short: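 Compound effects on IL-6-induced STAT reporter activity were measured in ME-180 cells. After overnight culture, cells were co-treated with 40 pM IL-6 for 5 hrs before beta-lactamase substrate loading at room temperature.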
# [3] = molecular target: Glucocorticoid receptor (Homo sapiens) (UniProt P04150); experiment: GR-GFP Redistribution (AID 450;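 active = compounds whose dose series gives a full or clear partial fitted curve of increased nuclear translocation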; note: potency is the fitted concentration of half-maximal effect)
# Sequence of Glucocorticoid receptor (Homo sapiens) (P04150 whole entry, looked up, the tested form may be a part): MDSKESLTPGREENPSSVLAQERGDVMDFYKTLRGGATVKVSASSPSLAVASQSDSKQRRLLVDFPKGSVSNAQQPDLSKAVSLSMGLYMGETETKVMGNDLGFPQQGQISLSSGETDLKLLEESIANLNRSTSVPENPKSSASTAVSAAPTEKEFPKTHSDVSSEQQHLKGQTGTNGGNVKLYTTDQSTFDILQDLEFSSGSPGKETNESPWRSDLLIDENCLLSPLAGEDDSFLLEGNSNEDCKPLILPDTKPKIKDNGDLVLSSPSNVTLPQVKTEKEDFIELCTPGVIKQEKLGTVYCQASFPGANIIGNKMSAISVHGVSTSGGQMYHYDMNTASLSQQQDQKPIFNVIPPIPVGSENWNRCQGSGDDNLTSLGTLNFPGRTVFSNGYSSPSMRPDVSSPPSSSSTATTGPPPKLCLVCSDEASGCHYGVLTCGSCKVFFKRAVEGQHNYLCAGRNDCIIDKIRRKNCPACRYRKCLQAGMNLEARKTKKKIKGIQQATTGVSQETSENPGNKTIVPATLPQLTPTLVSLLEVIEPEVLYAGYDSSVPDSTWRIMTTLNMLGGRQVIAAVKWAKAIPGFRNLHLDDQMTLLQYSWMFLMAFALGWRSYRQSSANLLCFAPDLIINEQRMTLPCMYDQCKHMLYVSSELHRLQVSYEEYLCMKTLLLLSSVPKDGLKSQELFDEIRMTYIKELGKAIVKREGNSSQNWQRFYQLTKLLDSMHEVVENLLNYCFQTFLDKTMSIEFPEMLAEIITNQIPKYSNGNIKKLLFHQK
# [4] = NFAT Signaling Pathway (AID 444); conditions: Jurkat NFAT-bla M1, carbachol, beta-lactamase ratio, 5 h; at 17.2 µM (top of the series) unless noted;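 note: carbachol stimulus at about its EC50 of 1 µM final; % is set by controls: 0 for no effect and ±100 for the full control effect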
# In short: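 Read-out: CCF4 FRET ratio (460 nm/530 nm) after 1 h RT dye loading, used for %activity and AC50 from titration series. Cells: Jurkat NFAT-β-lactamase/M1 line, treated with compound plus 1 uM carbachol for 5 h, 37 °C.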
# [5] = qHTS Assay for Identification of Small Molecule Agonists for Hypoxia Response Element Signaling Pathway (AID 914; active = well fitted activation curve with a large enough effect in the signal ratio, with a control signal flat, not every such curve was filed as active; the % refers to the signal ratio; note: potency is the fitted concentration of half-maximal effect); conditions: ME-180 (cervical carcinoma) HRE-bla reporter, beta-lactamase ratio, CoCl2, 17 h; activation: active compounds read high
# In short: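 Positive modulation of EC50 CoCl2-induced hypoxia response element signaling is measured in ME-180 cells with a beta-lactamase reporter. Compounds are titrated, incubation runs 17 hours, and %Activity derives from the blue/green ratio.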
# [6] = molecular target: Glucocorticoid receptor (Homo sapiens) (UniProt P04150); experiment: GR-EFC Redistribution (AID 451; calls by dose curve; note: potency is the fitted concentration of half-maximal effect); conditions: CHO-K1 GR-EFC translocation, beta-gal luminescence, 2 h
# In short: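 Translocation of GR-ED fusion to nuclear EA restores b-gal, read by luminescence after 1 h room-temperature detection. Engineered CHO-K1 biosensor cells, 1,000/well, exposed 2 h at 37 C to titrations up to 46 uM final.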
# [7] = molecular target: Mitogen-activated protein kinase 10 (Mus musculus) (UniProt Q61831); experiment: JNK3 AlphaScreen Assay (AID 530);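 note: kinase came from lysate of stimulated human HepG2 cells; signal reports phosphorylation of biotinylated GST-cJun 1-79 at Ser73 with 10 µM ATP; % is set by controls: 0 for no effect and ±100 for the full control effect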
# In short: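 Kinase buffer: 20 mM Tris-HCl pH 7.6, 10 mM MgCl2, 1 mM DTT, 0.1 mM Na3VO4, 0.01% Tween-20; ATP 10 uM. Substrate biotin-GST-cJun(1-79), enzyme from activated HepG2 lysates. Detection by Ser73 phospho-antibody AlphaScreen.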
# [8] = molecular target: Guanine nucleotide-binding protein G(i) subunit alpha-1 (Homo sapiens) (UniProt P63096); experiment: qHTS Assay for Inhibitors of RGS12 GoLoco Motif Activity (Green Fluorophore) (AID 879; active = well fitted curve in the direction sought with a large enough effect; an effect the other way counts as inactive or inconclusive;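 note: 0% = labeled peptide with Gαi1 and full inhibition = labeled peptide alone without protein; negative values mean loss of peptide binding seen as reduced polarization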)
# Sequence of Guanine nucleotide-binding protein G(i) subunit alpha-1 (Homo sapiens) (P63096 whole entry, looked up): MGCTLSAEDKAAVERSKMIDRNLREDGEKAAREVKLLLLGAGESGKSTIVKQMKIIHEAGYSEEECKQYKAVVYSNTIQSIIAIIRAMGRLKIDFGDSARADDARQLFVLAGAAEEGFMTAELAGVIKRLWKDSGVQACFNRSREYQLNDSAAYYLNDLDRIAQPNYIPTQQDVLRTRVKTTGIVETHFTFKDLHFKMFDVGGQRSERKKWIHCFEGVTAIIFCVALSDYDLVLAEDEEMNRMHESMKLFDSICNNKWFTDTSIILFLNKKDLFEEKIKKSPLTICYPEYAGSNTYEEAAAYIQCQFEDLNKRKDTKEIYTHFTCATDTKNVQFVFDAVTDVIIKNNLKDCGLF
# In short: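 A drop in FITC polarization marked displacement of the FITC-tagged RGS12 GoLoco peptide (10 nM) from Gαi1 (50 nM). Compounds were incubated 10 min at room temperature in Tris pH 7.5 buffer containing 150 mM NaCl, 0.1 mM GDP and 0.05% NP40; unlabeled peptide titration served as control.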
# [9] = molecular target: Muscarinic acetylcholine receptor M1 (Rattus norvegicus) (UniProt P08482); experiment: qHTS Assay for Antagonists of Acetylcholine Muscarinic M1 Receptor: Kinetic Measurement of Intracellular Calcium Response (AID 943; active = well fitted curve in the direction sought with a large enough effect; an effect the other way counts as inactive or inconclusive;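 note: Fluo-4 calcium signal as peak divided by basal fluorescence over 4 min; nearly all actives have a fitted effect of over 75% in size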)
# Sequence of Muscarinic acetylcholine receptor M1 (Rattus norvegicus) (P08482 whole entry, looked up): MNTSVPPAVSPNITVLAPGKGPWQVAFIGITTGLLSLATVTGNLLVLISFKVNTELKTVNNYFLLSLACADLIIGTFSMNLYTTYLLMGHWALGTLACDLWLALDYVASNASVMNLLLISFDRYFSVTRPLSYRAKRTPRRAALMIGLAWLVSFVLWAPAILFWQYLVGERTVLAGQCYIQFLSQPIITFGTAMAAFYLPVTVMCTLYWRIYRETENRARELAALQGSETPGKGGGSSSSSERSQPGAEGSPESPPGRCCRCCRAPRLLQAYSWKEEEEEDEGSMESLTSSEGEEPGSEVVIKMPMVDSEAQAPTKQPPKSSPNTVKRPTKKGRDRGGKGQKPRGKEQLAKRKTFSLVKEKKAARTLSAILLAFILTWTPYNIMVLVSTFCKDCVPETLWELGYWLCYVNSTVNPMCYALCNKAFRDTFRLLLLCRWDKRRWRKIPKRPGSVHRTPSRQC
# In short: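 Read-out: peak over basal Fluo-4 fluorescence, kinetic at 1 Hz for 4 min after EC80 carbachol (100 nM final). Rat M1-CHO cells, dye loaded 1 h at 37C, compound added 10 min before agonist.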
# [10] = molecular target: Pyruvate kinase (Leishmania mexicana) (UniProt Q27686); experiment: qHTS Validation Assay for Inhibitors of Leishmania Mexicana Pyruvate Kinase (AID 945; active = well fitted curve in the direction sought with a large enough effect; an effect the other way counts as inactive or inconclusive;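 note: 0% = DMSO only neutral control wells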)
# Sequence of Pyruvate kinase (Leishmania mexicana) (Q27686 2-499 E452W): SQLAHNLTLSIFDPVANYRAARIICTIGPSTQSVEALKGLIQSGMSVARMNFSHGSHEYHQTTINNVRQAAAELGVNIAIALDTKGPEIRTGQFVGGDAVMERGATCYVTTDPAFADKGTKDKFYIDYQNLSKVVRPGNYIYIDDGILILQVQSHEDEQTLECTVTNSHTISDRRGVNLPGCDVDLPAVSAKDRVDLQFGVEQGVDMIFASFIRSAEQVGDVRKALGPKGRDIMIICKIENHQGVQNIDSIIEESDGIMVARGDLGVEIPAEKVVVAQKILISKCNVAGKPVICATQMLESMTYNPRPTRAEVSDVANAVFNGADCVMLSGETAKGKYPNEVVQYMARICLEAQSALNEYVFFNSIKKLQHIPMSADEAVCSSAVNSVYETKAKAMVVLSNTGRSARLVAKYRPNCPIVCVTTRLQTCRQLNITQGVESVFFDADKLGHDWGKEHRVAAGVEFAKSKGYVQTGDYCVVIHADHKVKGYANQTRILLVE
# In short: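 qHTS eight-point titrations against 0.2 nM LmPYK (E451W) in imidazole buffer pH 7.2 with 0.5 mM PEP, 0.1 mM ADP; 1 h, room temperature. Readout: PKLight luminescence, normalized to neutral DMSO wells.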
# [11] = molecular target: Pyruvate kinase PKM (Homo sapiens) (UniProt P14618); experiment: qHTS Assay for Activators of Human Muscle Pyruvate Kinase (AID 954; active = well fitted curve in the direction sought with a large enough effect, not every such curve was filed as active;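 note: 0% = uninhibited enzyme and -100% = no enzyme or full thiadiazolimine inhibition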)
# Sequence of Pyruvate kinase PKM (Homo sapiens) (P14618 whole entry, looked up): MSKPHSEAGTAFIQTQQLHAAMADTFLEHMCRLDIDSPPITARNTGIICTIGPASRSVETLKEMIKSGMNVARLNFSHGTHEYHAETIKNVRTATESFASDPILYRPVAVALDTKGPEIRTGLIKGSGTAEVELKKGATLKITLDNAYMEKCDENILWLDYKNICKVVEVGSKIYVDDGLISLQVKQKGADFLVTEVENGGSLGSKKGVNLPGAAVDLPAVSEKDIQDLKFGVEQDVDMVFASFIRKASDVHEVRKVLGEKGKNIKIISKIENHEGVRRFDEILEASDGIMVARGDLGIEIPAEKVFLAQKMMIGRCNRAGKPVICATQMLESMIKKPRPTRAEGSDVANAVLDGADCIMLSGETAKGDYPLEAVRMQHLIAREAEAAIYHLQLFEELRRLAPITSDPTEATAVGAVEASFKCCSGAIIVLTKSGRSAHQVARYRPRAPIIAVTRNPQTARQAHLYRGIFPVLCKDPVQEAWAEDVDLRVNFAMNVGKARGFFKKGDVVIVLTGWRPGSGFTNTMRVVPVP
# In short: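 A coupled luminescent readout tracked ATP made from ADP by purified PKM2. Final conditions included 0.1 nM enzyme, PEP and ADP at 0.5 and 0.1 mM, pH 7.2 imidazole buffer with BSA, and a one-hour room-temperature reaction.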
# [12] = molecular target: Alpha-galactosidase A (Homo sapiens) (UniProt P06280); experiment: Counterscreen for Glucocerebrosidase Inhibitors: qHTS Assay for Human alpha-Galactosidase at pH 4.5 (AID 992; active = well fitted curve in the direction sought with a large enough effect; an effect the other way counts as inactive or inconclusive; note: 0% is about no effect)
# Sequence of Alpha-galactosidase A (Homo sapiens) (P06280 whole entry, looked up): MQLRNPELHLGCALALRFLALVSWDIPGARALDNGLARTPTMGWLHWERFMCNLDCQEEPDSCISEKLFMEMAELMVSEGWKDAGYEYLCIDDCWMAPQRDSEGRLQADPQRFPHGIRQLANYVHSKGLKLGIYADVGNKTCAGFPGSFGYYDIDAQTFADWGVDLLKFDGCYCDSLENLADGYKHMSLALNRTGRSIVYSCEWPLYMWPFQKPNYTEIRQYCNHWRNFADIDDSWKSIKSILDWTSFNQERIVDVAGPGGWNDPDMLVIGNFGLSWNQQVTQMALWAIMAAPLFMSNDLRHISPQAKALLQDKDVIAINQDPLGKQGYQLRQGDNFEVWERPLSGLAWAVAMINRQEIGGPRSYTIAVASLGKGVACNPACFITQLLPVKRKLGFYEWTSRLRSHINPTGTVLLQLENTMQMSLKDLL
# In short: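 Citrate buffer pH 4.5, Tween-20 0.005%. Enzyme 2 nM, substrate 80 uM, 20 min RT. Stop pH 10. Fluorescence Ex 365/Em 440. AC50 by Hill fit.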
# [13] = molecular target: alpha-glucosidase (Oryza sativa, rice) (UniProt Q653V4); experiment: Counterscreen for Glucocerebrosidase Inhibitors: qHTS Assay for Rice alpha-Glucosidase at pH 5.0 (AID 997; active = well fitted curve in the direction sought with a large enough effect; an effect the other way counts as inactive or inconclusive;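 note: 0% = full activity with enzyme and -100% = basal without enzyme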)
# In short: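 Endpoint fluorogenic assay at pH 5.0: compounds (0.7 nM to 77 uM) titrated against 4 nM rice enzyme and 400 uM 4-MU-alpha-glucoside for 20 min at room temperature; NaOH/glycine stop, read ex 365/em 440 nm, Hill-fitted AC50.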
structure (smiles),measurement,setting,value
CCCCc1c(C)c2ccc(OCC(C)=O)cc2oc1=O,"activity change, negative = inhibition",[1],-16.2%
same,"activity, negative = inhibition",[2],-0.63%
same,Potency,[3],> 20.6 µM
CC(C)c1nc(NCC2CCCO2)c(C#N)c2c1COC(C)(C)C2 (stereo not given),"activity change, negative = inhibition",[1],-26.1%
same,"activity, negative = inhibition",[2],-3.72%
same,Potency,[3],> 20.6 µM
COC(=O)CSC1=C(C#N)C(=O)NC2(CCCCC2)S1,"activity change, negative = inhibition",[1],1.61%
same,"activity, negative = inhibition",[2],3.53%
same,Potency,[3],> 20.6 µM
Cc1ccc(CNC(=O)c2cc3c(=O)n4ccccc4nc3n(CC3CCCO3)c2=N)cc1 (stereo not given),"activity change, negative = inhibition",[1],20.6%
same,"activity change, negative = inhibition",[4],21.8%
same,Potency,[3],> 20.6 µM
same,Potency,[5],7.94 µM (active)
CC1(C)Cc2c(sc3c2C2=NCCN2C=N3)CO1,"activity change, negative = inhibition",[1],12.7%
same,"activity, negative = inhibition",[2],1.72%
same,Potency,[3],> 20.6 µM
CN(Cc1c(O)ccc2c1oc(=O)c1ccccc12)C1CCCCC1,"activity change, negative = inhibition",[1],2.27%
same,"activity, negative = inhibition",[2],4.77%
Cc1cccc(C)c1OCC(O)CNS(=O)(=O)c1ccccc1C(=O)N1CCCCC1 (stereo not given),"activity change, negative = inhibition",[1],-10.2%
same,"activity, negative = inhibition",[2],-0.145%
same,Potency,[3],> 20.6 µM
CC[C@H]1OC(=O)C[C@@H](O)[C@H](C)[C@@H](O[C@@H]2O[C@H](C)C[C@H](N(C)C)[C@H]2O)[C@@H](CC=O)C[C@@H](C)C(=O)C=C[C@]2(C)O[C@H]2[C@@H]1C,"activity change, negative = inhibition",[1],1.65%
same,"activity, negative = inhibition",[2],1.05%
CCN1CCc2c(C#N)c(N3CCOCC3)nc(NCc3ccccc3)c2C1,"activity change, negative = inhibition",[1],1.6%
same,"activity, negative = inhibition",[2],1.47%
Cc1nnc(C)n1/N=C/c1cc(Br)cc(Br)c1O,"activity change, negative = inhibition",[1],-5.92%
same,"activity, negative = inhibition",[2],-19.2%
COc1ccccc1-c1nnc2n1N=C(c1ccc(O)c(O)c1)CS2,"activity change, negative = inhibition",[1],10.7%
same,"activity, negative = inhibition",[2],-15.4%
CC(C)c1nc2sc3c(c2c(=O)o1)CCCC3,"activity change, negative = inhibition",[1],-7.93%
same,"activity, negative = inhibition",[2],2.63%
same,Potency,[3],> 20.6 µM
CCc1nc2sc3c(c2c(=O)o1)CCCC3,"activity change, negative = inhibition",[1],-11.3%
same,"activity, negative = inhibition",[2],3.67%
same,Potency,[3],> 20.6 µM
COc1cc(N2CCCC2)c(OC)cc1/C=c1/sc2nc3ccccc3n2c1=O,"activity change, negative = inhibition",[1],-3.35%
same,"activity, negative = inhibition",[2],-0.381%
N#Cc1c(NCCCO)nc(-c2ccccc2)c2c1CCCC2,"activity change, negative = inhibition",[1],-2.16%
same,"activity, negative = inhibition",[2],-5.59%
CN(C)CCCO[C@H]1[C@H]([C@H](O)CO)O[C@H]2OC(C)(C)O[C@@H]21,"activity change, negative = inhibition",[1],6.88% [at 38 µM]
same,"activity change, negative = inhibition",[4],5.42% [at 38 µM]
same,Potency,[3],> 46 µM
same,Potency,[6],> 46 µM
same,Potency,[7],inactive
same,outcome,[8],inactive
same,Potency,[9],inactive
same,Potency,[10],inactive
same,outcome,[11],inactive
same,outcome,[12],inactive
same,outcome,[13],inactive
CCOc1nc(SCCOc2ccc(C)cc2)nc(N(C)C)n1,"activity change, negative = inhibition",[1],-8.15%
same,"activity, negative = inhibition",[2],-4.82%
N#Cc1c(-c2ccccc2Cl)cc(C2CC2)nc1N,"activity change, negative = inhibition",[1],4.21%
same,"activity, negative = inhibition",[2],-2.15%
same,Potency,[3],> 20.6 µM

# Reference: PubChem BioAssay (NCATS)
